Calb FLC: affects C. albicans growth with fluconazole; C. albicans CaCi-2 (fluconazole-resistant clinical isolate) + fluconazole, Alamar Blue growth, 48 h; growth inhibition, % (test concentration not listed); actives 0.57% (n = 300,000);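 active means growth inhibition above about 58% in most replicates, limit read from the data, passing the limit was not always enough; inconclusive means exactly half the replicates above a set limit; inactive means most replicates below a set limit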;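 further: all wells also contain fluconazole at 8 µg/ml as a sub-toxic cotreatment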
Beta apoptosis: blocks beta cell apoptosis; INS-1E cytokine-induced death, ATP luminescence, 48 h; percent of positive-control rescue, neutral wells zero; protection from apoptosis, % (concentration not given with the values); actives 0.8% (n = 300,000); AID 435005;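 active means Every replicate reaches about 75%, or at least half do and their mean reaches it too, limit read from the data; inconclusive means At least half of replicates reach the limit but their mean does not; inactive means Under half of replicates reach the limit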;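 further: higher means more ATP so stronger rescue from cytokine killing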
PfHsp90 yeast 2: inhibits growth of yeast expressing Plasmodium falciparum Hsp90. inhibition, % at 9.4 µM. S. cerevisiae expressing PfHsp90, BacTiter-Glo ATP, 48 h; yeast lacking PDR1 and PDR3 efflux regulators. AID 504621. actives 0.32% (n = 310,000);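 active means every replicate shows inhibition above about 80%, whatever the replicate mean, limit read from the data; inconclusive means mean inhibition reaches the set limit but some replicate falls short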
Shn3 3UTR inh: Schnurri-3 reporter inhibition in Clone20 osteoblasts; Clone20 osteoblast Shn3 3'UTR firefly luciferase, 24 h; inhibition, % at 12.5 µM; actives 0.52% (n = 360,000); AID 588674;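 active means mean inhibition of at least 75% with every replicate also reaching 75%; inconclusive means mean inhibition at least 75% but some replicate below; inactive means mean inhibition below 75%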
CSC inhib: cancer stem cell inhibition | cancer stem cell-like cells viability, luminescence | inhibition, % at 7.5 µM | actives 1.1% (n = 300,000); in the data active means inhibition above about 75%; inconclusive means no clear call, values can overlap the other calls; tested in HMLE shEcad cells
A number is an active result. Hits are enriched below; roughly 2.2% of the tested compounds scored in any of these assays.

C[C@]12CC[C@H]3C(CCC4(O)CC(O)CC[C@]34C=O)C1=CC[C@H]2c1ccc(=O)oc1 (some centres not stated) was read as Calb FLC inactive, Beta apoptosis inactive, PfHsp90 yeast 2 inactive, Shn3 3UTR inh inactive and CSC inhib 78.
Screening CCOC(=O)C(O)(c1ccc(NC(=O)c2ccc(Cl)c(Cl)c2)cc1)C(F)(F)F (configuration not stated) returned Calb FLC inactive, Beta apoptosis inactive, PfHsp90 yeast 2 inactive, Shn3 3UTR inh inactive and CSC inhib inactive.
Screening CC(C)(C)n1c(O)c(C=Nc2ccc3c(c2)CCC3)c(=O)[nH]c1=O returned Calb FLC inactive, Beta apoptosis inactive, PfHsp90 yeast 2 inactive, Shn3 3UTR inh inactive and CSC inhib inactive.
CNc1cc(Cl)c2nonc2c1[N+](=O)[O-] was read as Calb FLC 100, PfHsp90 yeast 2 inactive and Shn3 3UTR inh 90.
O=C(O)C1C2CCC(O2)C1C(=O)NC1CCCCC1 (configuration not stated) was read as Calb FLC inactive, PfHsp90 yeast 2 inactive, Shn3 3UTR inh inactive and CSC inhib inactive.
`COc1cc2cc(C(=O)N3CC(COS(C)(=O)=O)c4ccc(O)cc43)[nH]c2c(OC)c1OC` (configuration not stated) gave PfHsp90 yeast 2 104 and Shn3 3UTR inh 95.
CC(=O)OC1CCC2(/C=N/O)C(=CCC3C4CCC(=O)C4(C)CCC32)C1 (configuration not stated) was read as Calb FLC inactive, Beta apoptosis inactive, PfHsp90 yeast 2 inactive, Shn3 3UTR inh inactive and CSC inhib inactive.
`O=P(Oc1ccccc1)(Oc1ccccc1)N1CCN(c2ccc(F)cc2)CC1` gave Calb FLC inactive, Beta apoptosis 78, PfHsp90 yeast 2 inactive, Shn3 3UTR inh inactive and CSC inhib inactive.
Screening CCOC(=O)C(=CNc1ccc(C(O)(C(=O)OCC)C(F)(F)F)cc1C)C(=O)OCC (configuration not stated) returned Calb FLC inactive, Beta apoptosis 97, PfHsp90 yeast 2 inactive, Shn3 3UTR inh inactive and CSC inhib inactive.
`CC1(C)C[C@H]2C=C(C=O)[C@]3(C=O)C[C@]3(C)[C@H]2C1` gave Calb FLC inactive, Beta apoptosis 105, Shn3 3UTR inh 97 and CSC inhib inactive.
Screening COc1ccc2c(c1)C13CCN4CC5=CCOC6CC(=O)N2C1C6C5CC43 (configuration not stated) returned Shn3 3UTR inh inactive.
`O=P(Oc1ccc(-c2ccccc2)cc1)(N1CC1)N1CC1` gave PfHsp90 yeast 2 inactive and Shn3 3UTR inh inactive.
`O=C(COc1ccccc1)N1CCN(C2CC3CCC2C3)CC1` (configuration not stated) gave Calb FLC inactive, Beta apoptosis inactive, PfHsp90 yeast 2 inactive and Shn3 3UTR inh inactive.
For CCCCCCOc1ccc(CN2CCN(CCO)CC2)cc1 the results were Calb FLC inactive, Beta apoptosis inactive, PfHsp90 yeast 2 inactive, Shn3 3UTR inh inactive and CSC inhib 83.
CCCC/C(C)=C/[C@@H](NP(=O)(c1ccccc1)c1ccccc1)c1ccccc1 was read as Calb FLC inactive, Beta apoptosis inactive, PfHsp90 yeast 2 inactive, Shn3 3UTR inh inactive and CSC inhib 114.
CCCCOc1ccc(CN2CCN(CCO)CC2)cc1 was read as Calb FLC inactive, Beta apoptosis inactive, PfHsp90 yeast 2 inactive, Shn3 3UTR inh inactive and CSC inhib inactive.
For CCOc1cc2c(cc1OCC)-n1cccc1C(c1ccc(F)cc1)NC2 (configuration not stated) the results were Calb FLC inactive, Beta apoptosis inactive, PfHsp90 yeast 2 inactive, Shn3 3UTR inh inactive and CSC inhib inactive.
`CC12CC[C@H]3[C@@H](CCC4(O)C[C@H](O)CCC34/C=N/NC(=O)Cc3ccccc3)C1(O)CCC2C1=CC(=O)OC1` (some centres not stated) gave Calb FLC inactive, Beta apoptosis inactive, PfHsp90 yeast 2 inactive, Shn3 3UTR inh inactive and CSC inhib inactive.
For CCOc1cc2c(cc1OCC)-n1cccc1C(c1ccc(C(C)C)cc1)NC2 (configuration not stated) the results were Calb FLC inactive, Beta apoptosis inactive, PfHsp90 yeast 2 inactive, Shn3 3UTR inh 90 and CSC inhib inconclusive.
CCc1ccccc1NC(=O)CNCc1ccccc1 was read as Calb FLC inactive, Beta apoptosis inactive, PfHsp90 yeast 2 inactive, Shn3 3UTR inh inactive and CSC inhib inactive.

Screens deposited in PubChem BioAssay by Broad Institute.
